Each structure is given as a SMILES string. Results filed as inconclusive are left out. Where a call stands in place of a potency, no number is given. Calls of active or inactive are those of the source. The call rests on the fitted dose curve.

Test system in the first experiment: not listed separately
Briefly: qHTS assay to identify small molecule antagonists of the estrogen receptor alpha (ER-alpha) signaling pathway - cell viability counter screen (AID 743074).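 Further: HEK293 cells carrying ER-alpha-UAS-bla reporter stimulated with 17beta-estradiol; nearly all actives have a fitted effect of over 45% in size.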 The conditions noted are these: ERalpha-bla HEK293 viability, CellTiter-Glo luminescence, 18 h; series mostly up to 69.4 µM. For orientation: Quantitative high-throughput screening tests each substance at several concentrations.
Regarding `COc1ccc2c(c1)c1c3n2CCN(C)C3=NCC1`, the outcome was inactive.

Turning to `Cc1ccc(C)c([N+](=O)[O-])c1`, the molecule was classed as inactive.

Consider `O=C(O)CNC(=O)CNC(=O)CNC(=O)CSC(=O)c1ccccc1`, for which the molecule was classed as inactive.

On to `OCC(O)CN1CCN(c2ccccc2)CC1` (centres undefined), for which the molecule was called inactive.

On to `NCC1(Cc2noc(=O)[nH]2)CCCCC1`, for which the molecule was classed as inactive.

As for `CCC(C)C(C)=O` (centres undefined), the molecule was classed as inactive.

With `Cc1ccnc(N)c1`, the molecule was called inactive.

`CCCCOC(=O)[C@H](C)O`: the outcome was inactive.

As to `O=C(NCN1CCOCC1)c1cnccn1`, the outcome was inactive.

`COC(=O)CCCCC(=O)O`: the molecule was called inactive.

With `C=C(C)[C@@H]1CC=C(C)C(=O)C1`, the molecule was classed as inactive.

Take `C=CCN1C[C@H](C(=O)N(CCCN(C)C)C(=O)NCC)C[C@@H]2c3cccc4[nH]cc(c34)C[C@H]21`: the outcome was inactive.

Regarding `COC(=O)c1ccccc1C(=O)O`, the molecule was called inactive.

Turning to `C=C(C)[C@@H]1CC=C(C)CC1`, the outcome was inactive.

In the case of `c1ccc(-c2nn[nH]n2)cc1`, the result was inactive.

Turning to `N[C@@H](Cc1ccc(O)cc1)C(=O)O`, the outcome was inactive.

`O=Cc1ccccc1Cl`: the call was inactive.

With `OCC1(CO)COCOC1`, the molecule was called inactive.

For `C=CCSSCCC`, the call was inactive.

On to `COc1cc2c(cc1OC)C(=O)C(CC1CCN(Cc3ccccc3)CC1)C2` (centres undefined), for which the call was inactive.

As to `CC(C)c1ccc(C=O)cc1`, the molecule was called inactive.

On to `CC(=O)CC(=O)OC(C)(C)C`, for which the molecule was called inactive.

Turning to `O=C(O)CONC(=O)c1ccccc1`, the molecule was classed as inactive.

With `CCCCCCCCCCCCCBr`, the molecule was classed as inactive.

Turning to `CC1CC(=O)CC(C)(C)C1` (centres undefined), the molecule was classed as inactive.

Regarding `c1ccc2cnccc2c1`, the call was inactive.

For `ONc1ccccc1`, the call was inactive.

As for `O=C(Cl)c1ccccc1[N+](=O)[O-]`, the result was inactive.

For the molecule `Cn1c(=O)c2[nH]c(Br)nc2n(C)c1=O`, the result was inactive.

With `CCCC(=O)OCCC(C)CCC=C(C)C` (centres undefined), the molecule was classed as inactive.

In the case of `C=C(C)c1cccc(C(C)(C)N=C=O)c1`, the outcome was inactive.

For the molecule `O=C[O][Al]([O]C=O)[O]C=O`, the result was inactive.

For the molecule `CN1CCOC(c2ccccc2)c2ccccc2C1` (centres undefined), the result was inactive.

For a further experiment, the target named is Estrogen receptor (Homo sapiens) (UniProt P03372). The experiment in a line: qHTS assay to identify small molecule agonists of the estrogen receptor alpha (ER-alpha) signaling pathway (AID 743075).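 Further: HEK293 GripTite cells with ER-alpha and UAS-driven beta-lactamase reporter.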 The note with it: HEK293 ER-alpha-UAS-bla, beta-lactamase FRET ratio, 18 h; series mostly up to 70.1 µM.
Chain of Estrogen receptor (Homo sapiens) (P03372 whole entry, looked up): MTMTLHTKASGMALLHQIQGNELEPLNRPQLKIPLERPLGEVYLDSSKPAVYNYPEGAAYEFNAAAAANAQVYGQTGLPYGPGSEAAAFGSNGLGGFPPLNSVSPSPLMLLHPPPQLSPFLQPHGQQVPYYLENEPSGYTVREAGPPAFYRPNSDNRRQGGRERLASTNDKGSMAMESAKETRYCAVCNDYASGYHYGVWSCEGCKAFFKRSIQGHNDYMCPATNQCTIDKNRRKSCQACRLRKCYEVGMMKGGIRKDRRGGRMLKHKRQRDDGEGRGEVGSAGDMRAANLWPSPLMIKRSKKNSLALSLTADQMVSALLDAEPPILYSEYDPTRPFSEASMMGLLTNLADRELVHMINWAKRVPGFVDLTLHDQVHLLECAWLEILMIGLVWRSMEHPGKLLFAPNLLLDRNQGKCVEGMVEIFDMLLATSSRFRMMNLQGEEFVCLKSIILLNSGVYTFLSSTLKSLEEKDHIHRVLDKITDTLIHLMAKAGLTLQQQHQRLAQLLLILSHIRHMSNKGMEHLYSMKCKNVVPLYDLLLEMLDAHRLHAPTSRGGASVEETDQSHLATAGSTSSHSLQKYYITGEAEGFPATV
Consider `COc1ccc2c(c1)c1c3n2CCN(C)C3=NCC1`, for which the Potency entry is “inactive”.

For `O=C(O)CNC(=O)CNC(=O)CNC(=O)CSC(=O)c1ccccc1`, the Potency result is “inactive”.

Regarding `NCC1(Cc2noc(=O)[nH]2)CCCCC1`, the Potency result was “inactive”.

Turning to `OCCN1CCOCC1`, the Potency entry is “inactive”.

For the molecule `CCC(C)C(C)=O` (centres undefined), the Potency result was “inactive”.

As to `CCCCOC(=O)[C@H](C)O`, the Potency result was “inactive”.

For `O=C(NCN1CCOCC1)c1cnccn1`, the Potency result is “inactive”.

In the case of `COC(=O)CCCCC(=O)O`, the Potency entry was “inactive”.

For `C=CCN1C[C@H](C(=O)N(CCCN(C)C)C(=O)NCC)C[C@@H]2c3cccc4[nH]cc(c34)C[C@H]21`, the Potency entry is “inactive”.

On to `COC(=O)c1ccccc1C(=O)O`, for which the Potency result was “inactive”.

As to `C=C(C)[C@@H]1CC=C(C)CC1`, the Potency result is “inactive”.

For the molecule `c1ccc(-c2nn[nH]n2)cc1`, the Potency entry was “inactive”.

Regarding `C=CCSSCCC`, the Potency entry was “inactive”.

`COc1cc2c(cc1OC)C(=O)C(CC1CCN(Cc3ccccc3)CC1)C2` (centres undefined): the Potency result is “inactive”.

`CC(C)c1ccc(C=O)cc1`: the Potency result was “inactive”.

Take `CC(=O)CC(=O)OC(C)(C)C`: the Potency result was “inactive”.

In the case of `CC1CC(=O)CC(C)(C)C1` (centres undefined), the Potency result was “inactive”.

On to `c1ccc2cnccc2c1`, for which the Potency result is “inactive”.

As to `ONc1ccccc1`, the Potency result is “inactive”.

As for `C=C(C)c1cccc(C(C)(C)N=C=O)c1`, the Potency entry is “inactive”.

As for `O=C[O][Al]([O]C=O)[O]C=O`, the Potency entry is “inactive”.

The values above are taken from PubChem BioAssay (Tox21).
